Where “and” joins values, the source holds several entries; their conditions need not be identical. Equal entries are not always repeated. About 83,000 compounds went through this panel and 20% of them were active in at least one assay; those are over-represented in the sample as a whole.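 Cells were grown in 96-well plates and exposed to the test compound at a single concentration for 48 hours; results are reported as percent growth, with values below 10 considered active.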 Values without a mark were called inactive. Calls of active or inactive are those of the source.
test system: HL-60(TB) leukemia; test: NCI-60 one-dose screen, 48 h (100 = growth as untreated, 0 = no growth, -100 = all killed); conditions: 10 µM unless noted

Row | SMILES | growth
1 | CCN(CC)c1ccnc(CNCCSC(c2ccccc2)(c2ccccc2)c2ccc(OC)cc2)c1 | -34.3% (active)
2 | O=C(c1ccc(O)cc1)C1[C@H](c2ccc(Br)cc2)[C@@H](c2ccccc2)NC12C(=O)Nc1ccccc12 (stereo partly drawn) | 50.5%
3 | COc1ccc(NC(=O)[C@H](CO)NC(=O)OC(C)(C)C)cc1C(=O)Nc1cccc(C2CC(=O)c3c(cc(OC)c(OC)c3OC)O2)c1 (stereo partly drawn) | 58.1%
4 | Nc1ccc(-c2ccc3ncnc(N4CCc5cc(F)c(Cl)cc54)c3c2)cn1 | 22.8%
5 | Nc1nnc(-c2c[nH]c3ncccc23)c(-c2c[nH]c3ccc(Br)cc23)n1 | 42%
6 | Cc1nc(Nc2ncc(C(=O)Nc3c(C)cccc3Cl)s2)cc(N2CCN(CCCNC(=O)COc3ccc(C4CCC(=O)NC4=O)cc3)CC2)n1 (stereo not drawn) | 76.3%
7 | CCCSc1nc(NCCc2c[nH]c3ccccc23)c(C#N)c(-c2ccccc2)n1 | 70.4%
8 | C=CC[n+]1cccc2c3ccccc3ccc21 | 57.2%
9 | Oc1ccc(F)c(Nc2nc(SCCN3CCOCC3)nc3c2cnn3CC(Cl)c2ccc(Br)cc2)c1 (stereo not drawn) | 2.22% (active)
10 | CCCCOc1ccc(Nc2nc3ccccc3nc2Nc2ccc(OCCCC)cc2)cc1 | 79.7%
11 | Clc1ccc(-c2nc3c4c(-c5ccccc5)c(-c5ccccc5)n(Cc5ccccc5)c4ncn3n2)cc1 | -27.7% (active)
12 | C=CCSc1nnc(-c2ccc(-c3nc4ccccc4[nH]3)cc2)o1 | 57.6%
13 | COc1cc(C=O)ccc1OC(=O)c1cc(-c2ccc(C)cc2)n(-c2ccc(S(C)(=O)=O)cc2)n1 | 83.4%
14 | O=C(CN1C(=O)/C(=C/c2ccccc2Cl)SC1=S)N1CCOCC1 | 90.2%
15 | CC(C)(C)c1ccc(OCc2nc3ccccc3n2-c2cccc(N)c2)cc1 | 67.8% and 98.6%
16 | Cc1nn(-c2ccccc2)c2ncn(CC(=O)N/N=C/c3ccccc3O)c(=O)c12 | 6.2% (active)
17 | S=C(Nc1ccccc1)Nc1ccc(OCc2nc3ccc(Cl)cc3[nH]2)cc1 | 85.2%
18 | NS(=O)(=O)c1cccc(Nc2nc(SCC(=O)c3ccc(F)cc3)nc3ccccc23)c1 | 6.93% (active)
19 | COc1c(F)ccc(C(=O)Nc2ccc3nc(NC(=O)C4CCCN(S(=O)(=O)c5ccc(Cl)cc5)C4)sc3c2)c1F (stereo not drawn) | 83.4%
20 | Nc1nnc(-c2cncc(Br)c2)c(-c2c[nH]c3ccc(Cl)cc23)n1 | 64.3%
21 | COc1ccc(-c2nc3cc(C)ccc3n2CC(=O)N=Nc2c(O)[nH]c3ccc(Br)cc23)cc1 | 39.4%
22 | Nc1nn2c(-c3cc4ccccc4oc3=O)ccnc2c1N=Nc1ccccc1 | 108%
23 | O=C(NO)c1ccc(CNC(=O)[C@H]2Cc3c([nH]c4ccccc34)[C@H](c3ccccc3)N2)cc1 | 0.371% (active)

test system: MDA-MB-468 breast; test: as above; conditions: 10 µM unless noted

Row | SMILES | growth [%]
24 | CC12CCC3C(CCC4Cc5[nH]c6ccccc6c5CC43C)C1CCC2O (stereo not drawn) | 29.3
25 | O=P(N1CC1)(N1CC1)N1CCc2ccccc21 | 95.2
26 | CC1(C)N=C(N)N=C(N)N1c1ccc(OCCCCNC(=O)Nc2cccc(S(=O)(=O)F)c2)c(Cl)c1 | 40.9
27 | COc1cc(CNCCc2ccc(Cl)cc2)cc(OC)c1O | 43.5
28 | COc1ccc(/C(C)=C(\c2ccc(OCCN3CCOCC3)cc2)c2ccc(OC(=O)Cc3ccccc3)cc2)cc1 | 104
